FUS yeast rescue: FUS proteinopathy suppression in yeast; S. cerevisiae FUS-expressing, growth rescue, OD600, 24 h; Potency, µM (doses to about 76.6 µM), actives largely listed as activators; hit rate 0.24% among 390,000; note: nearly all actives have a fitted effect of over 55% in size
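Steps: raffinose overnight preculture; dilution to OD 0.005 in 2% galactose minimal medium; compound addition (concentration series); 24hr at 30C, 99% humidity; absorbance read at 600 nm.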
uPA generation: inhibitors of cell surface uPA generation | AID 540303 | Potency, µM (doses to about 38.3 µM), usual class: inhibitors | hit rate 0.31% among 330,000 | cell surface uPA generation assay, qHTS; active = well fitted inhibition curve with a large enough effect; inconclusive = small, poorly fitted or top-dose-only effect; inactive = no such curve, though single readings can be large or run the other way; tested in mouse RAW 264.7 cells; note: nearly all actives have a fitted effect of over 55% in size
Abeta yeast res: A-beta toxicity reversal in yeast; yeast expressing A-beta42, growth rescue, OD600, 48 h; response scale: 0% DMSO, 100% iron-clioquinol control; Potency, µM (top dose mostly 46.1 µM), usual class: activators; hit rate 0.063% among 410,000; AID 1347071; note: nearly all actives have a fitted effect of over 55% in size
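Yeast growth medium received pinned compounds, then yeast cells expressing toxic A-beta were added; plates incubated at 30 C for 48 hr. Growth read as absorbance at 600 nm, normalized to DMSO and equimolar FeCl3 plus clioquinol controls.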
TDP43 rescue: rescues yeast growth from TDP-43 toxicity; TDP-43 expressing yeast growth rescue, BacTiter-Glo, 24 h; Potency, µM (titrated, usually from 46.1 µM), hits mostly activators; hit rate 1.8% among 410,000; AID 652104; note: nearly all actives have a fitted effect of over 50% in size
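Yeast expressing TDP-43 (pregrown in raffinose, seeded at OD600=0.02 in galactose medium) exposed to compounds 24 hr at 30 deg C. Growth read by BacTiter-Glo luminescence; rescue of toxicity appears as increased signal.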
BCR signal inh: inhibitors of chronic active B-cell receptor signaling. Potency, µM (series often up to 46.1 µM), usual class: inhibitors. hit rate 0.05% among 340,000. ABC-DLBCL IkBa-CBG/CBR reporter, luminescence ratio, 4 h. AID 493014; active = well fitted inhibition curve with a large enough effect in the signal ratio, with a control signal flat, not every such curve was filed as active; inconclusive = small, poorly fitted or top-dose-only effect, or effect the other way, or a change in a side signal; the % refers to the signal ratio
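Concentration-response series (up to 46 uM) were applied to TMD8 dual-reporter cells for 4 h at 37C with doxycycline. Green/red ratio, after filter-overlap correction, defined %Activity; red signal alone was normalised to basal cells and zero luminescence.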
aSyn rescue: alpha-synuclein toxicity inhibition in yeast; hit rate 0.14% among 370,000; Yeast expressing alpha-synuclein, growth rescue, BacTiter-Glo, 24 h; Potency, µM (top dose mostly 46.1 µM), hits mostly activators; AID 652106; note: nearly all actives have a fitted effect of over 65% in size
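Galactose-induced alpha-syn yeast (OD600=0.02, raffinose-pregrown) + pinned cpd, 24 hr, 30 deg C; growth by BacTiter-Glo luminescence. Growth restoration scores as activation.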
A number is an active result; - = inactive; ? = inconclusive; . = no result given; [ ] = another dose, or the depositor's remark. The list is not random: actives were taken first. Their share in the collection is about 2.3%. Unless noted, calls come from the whole dose curve; as a rule, active = well fitted curve in the direction sought with a large enough effect; inconclusive = small, poorly fitted or top-dose-only effect, or another doubt; inactive = no such curve, though single readings can be large; an effect the other way counts as inactive or inconclusive.

SMILES	FUS yeast rescue	uPA generation	Abeta yeast res	TDP43 rescue	BCR signal inh	aSyn rescue
Oc1c(C=NCc2ccccc2)sc2ccccc12	-	-	-	-	?	-
Cc1ccc(CC2CC(=O)N(CCc3ccc4c(c3)OCO4)C2=O)cc1 (stereo unspecified)	-	-	-	-	-	-
COc1ccc(N2CCN(C(c3ccccc3OC)c3nnnn3C3CCCC3)CC2)cc1 (stereo unspecified)	?	-	-	?	-	-
Cc1ccc(Cc2c(-c3ccc(F)cc3)nc3c(C)cc(Br)cn23)cc1	-	.	-	22µM	.	-
COc1ccccc1NC(=O)C(=O)N(c1cccnc1)C(C(=O)NC(C)(C)C)c1ccccc1 (stereo unspecified)	-	.	-	-	-	-
CC(Oc1cc2oc(=O)cc(-c3ccccc3)c2cc1Cl)C(=O)NCC1CCC(C(=O)O)CC1 (stereo unspecified)	-	-	-	-	-	-
CCC(Oc1ccccc1F)C(=O)N1CCC(c2nc3ccccc3s2)CC1 (stereo unspecified)	-	.	-	25.1µM	.	.
CC1CCN(C(=S)c2ccc(N(C)C)cc2)CC1	-	-	13µM	-[1.82 µM]	-	-
O=C(Cc1ccc(Cl)cc1)Oc1cccc2cccnc12	.	-	-	?	?	-
O=C(CCc1ccccc1)NC(=S)Nc1ccccc1[N+](=O)[O-]	-	-	?	12.6µM	-	-
CN(C)S(=O)(=O)N1CCN(CC(=O)Nc2cc(Cl)ccc2Cl)CC1	-	-	-	-	-	-
Cc1c(NC(=O)C(C)c2ccc(CC(C)C)cc2)c(=O)n(-c2ccccc2)n1C (stereo unspecified)	-	-	-	-	-	-
C=CCC[C@@H](CCCCC)OC(=O)/C=C/[C@H](O)[C@@H](O)C[C@H](O)CC=C	?	.	-	-	.	20µM
Cc1cc2oc(=O)cc(-c3ccccc3)c2c(C)c1-c1ccc(O)cc1	?	-	-	14µM	-	-
Cc1ccc(C(=O)CC2(O)C(=O)N(CCc3ccccc3)c3ccc(Br)cc32)o1 (stereo unspecified)	?	-	-[9.22 µM]	-	?	-
O=C(Nc1ccccc1N1CCOCC1)c1cc2c(s1)CCCCC2	-	-	-	7.94µM	?	-
CN(C)c1cccc(Oc2nc3c(c(=O)n(C)c(=O)n3C)n2C)c1	-	-	-	-	-	-
O=C(OCCc1cc2ccccc2c(=O)o1)c1cccs1	-	-	-	?	?	-
Cc1ccnc2nc(C(=O)OCCOc3ccccc3)nn12	-	-	-	-	-	-
Cc1nc(-c2ccccc2)sc1CCNC(=O)c1ccco1	-	.	-	18µM	.	-
Cc1ccc(NC(=O)CCc2nc3ccccc3[nH]2)cc1C	-	-	-	-	-	-
CC12CN3CC(C)(CN(C1)C3c1ccc([N+](=O)[O-])o1)C2 (stereo unspecified)	-	-	-	11µM	-	-
Cc1cc(C)nc(N(C#N)CCOc2ccccc2)n1	-	-	-	12.6µM	.	?
CC(C)(O)c1cc2ccc(C#Cc3ccsc3)cc2c(=O)o1	-	-	-	25.1µM	?	-
CC(C)(C)S(=O)N1Cc2cc(C(=O)NCc3ccc4c(c3)OCO4)nc(-c3cccc(-c4cc5ccccc5o4)c3)c2[C@@H]1CCO (stereo partly specified)	28.2µM	.	-	-	.	-
SMILES	FUS yeast rescue	uPA generation	Abeta yeast res	TDP43 rescue	BCR signal inh	aSyn rescue
Cc1ccc(C)c(S(=O)(=O)N2CCN(C(=O)c3ccc4ccccc4n3)CC2)c1	?	-	-	?	-	-[1.84 µM]
COc1ccc(C(=O)NNC(=O)Cc2ccc(Cl)cc2)cc1	-	-	-	-	-	-
CC1(Cc2ccc(F)cc2)C(=O)Nc2c(Cl)cccc21 (stereo unspecified)	-	.	-	28.2µM	.	12.6µM
COc1ccc(Nc2ccnc3ccccc23)cc1	-	-	-[9.22 µM]	-	?	-
N#Cc1ccccc1NC(=O)COC(=O)c1cccs1	-	-	-	10µM	-	-
CC(=O)Nc1cccc(Oc2nc(NC(C)C)nc3cc(-c4ccccc4)sc23)c1	?	.	-	25.1µM	.	-
COC(=O)c1sccc1NC(=O)Nc1cccc(Cl)c1Cl	-	-	-	-	-	-
CC(=O)NC(c1cc(Cl)c2cccnc2c1O)C1CC1 (stereo unspecified)	-	3.98µM	-	.	-	.
CCOc1ccccc1NC(=O)c1cc2ccc3cccnc3c2[nH]1	-	.	-	-	.	.
Cc1ccccc1NC(=O)c1cc(=O)c2ccccc2o1	-	-	-	12.6µM	?	-
Clc1ccc(CSc2nnc(CNc3cccc(Cl)c3)o2)cc1	-	-	-	-	?	8.9µM
CCc1ccc(CNC(=O)c2cnc3c(C)cccn3c2=O)cc1	-	.	-	16µM	-	.
Oc1ccccc1-c1cc(-c2ccc(F)cc2)n[nH]1	-	-	-	3.55µM	?	-
COc1cc(Br)c(C(C)NC(=O)c2cccc(Br)c2)cc1OC (stereo unspecified)	-	.	-	-	-	-
CC(=O)NCc1ccc(S(=O)(=O)N2CCN(c3ccccn3)CC2)cc1	-	-	-	-	-	-
CCNC(=O)O/N=C1\CCCCC1c1ccc([N+](=O)[O-])cc1[N+](=O)[O-] (stereo unspecified)	-	-	-	14.1µM	-	-
Cc1ccc(/C(C#N)=C\c2ccc(N3CCOCC3)o2)cc1	-	?	-	-	?	-
COc1ccc2c(c1)-c1c(ssc1=S)C(C)(C)N2	-	-	-	17.8µM	-	-
C#CCSc1nnc(CSc2nc3ccccc3s2)n1-c1ccccc1	-	-	-	22µM	-	-
Cc1ccc(CSc2nnc(CCCCCNC(=O)OC(C)(C)C)o2)cc1	?	-	-	-	-	-
Cc1ccc(C(=O)CSc2ccccn2)cc1	-	-	-	-	-	-
O=C(Nc1ccc(Nc2ccccc2)cc1)c1ccc(Cl)cc1	-	-	-	-	.	-
CCOC(=O)N1CCN(C(=O)C[C@@H]2C[C@@]3(C(=O)OCC)CCC=C3N(Cc3ccc(Cl)cc3Cl)C2=O)CC1	?	.	-	22µM	.	-

Screens as filed in PubChem BioAssay.
